From PubChem BioAssay (NCATS)
A number with no mark means an inactive call. Entries that show only a call come without a potency. For part of these data: Potency and affinity values are given separately. The source made the active and inactive calls. The rule behind the calls is not given here.

Columns and labels:
[1] = Ebola virus entry assay, green fluorescence channel
[2] = Ebola virus entry assay, blue channel fluorescence
[3] = Ebola virus entry assay, ratio channel
[4] = Ebola virus entry assay, green channel fluorescence
[5] = Ebola virus entry assay, reporter ratio channel; Channel type: primary
[6] = Ebola virus entry assay, blue channel (ratio component)

Row | SMILES | efficacy [1] | outcome [2] | outcome [3] | outcome [4] | outcome [5] | outcome [6] | AC50 [2] | AC50 [3]
1 | C[C@@H]1CC[C@@]2(OC1)O[C@H]1C[C@H]3[C@@H]4CC[C@H]5C[C@@H](O)CC[C@]5(C)[C@H]4CC(=O)[C@]3(C)[C@H]1[C@@H]2C | 21.9% | inactive | inactive | inactive | inactive | inactive |  | 
2 | CCCCCOc1ccc(C2SC(=O)NC2=O)cc1OCC (configuration not stated) | 24.1% | inactive | inactive | inactive | inactive | inactive |  | 
3 | CC(=O)Oc1ccc(C2(c3ccc(OC(C)=O)cc3)C(=O)Nc3ccccc32)cc1 | -16% | inactive | inactive | inactive | inactive | inactive |  | 
4 | O=C(O)Cn1c(C(=O)Nc2nc(-c3ccccc3Cl)cs2)cc2ccccc21 | -23.1% | inactive | inactive | inactive | inactive | inactive |  | 
5 | CC1(C)OC(=O)Nc2ccc(Br)cc21 | -21.5% | inactive | inactive | inactive | inactive | inactive |  | 
6 | CCCc1ncc(C[n+]2ccccc2C)c(N)n1 | -20.5% | inactive | inactive | inactive | inactive | inactive |  | 
7 | Nc1ccn(C2CO[C@H](CO)O2)c(=O)n1 (some centres not stated) | -24% | inactive | inactive | inactive | inactive | inactive |  | 
8 | CC(C)c1cc2c(cc1S(=O)(=O)O)[C@@]1(C)CCC[C@@](C)(C(=O)O)[C@@H]1CC2 | -15.6% | inactive | inactive | inactive | inactive | inactive |  | 
9 | C/C(=C(\CCOP(=O)(O)O)SC(=O)c1ccccc1)N(C=O)Cc1cnc(C)nc1N | -17.4% | inactive | inactive | inactive | inactive | inactive |  | 
10 | CN(C)C(=O)Nc1ccc(Cl)c(Cl)c1 | 15.7% | inactive | inactive | inactive | inactive | inactive |  | 
11 | C[N+]1(C)CCC(=C(c2ccccc2)c2ccccc2)CC1 | -9.5% | inactive | inactive | inactive | inactive | inactive |  | 
12 | CCOCCOC(=O)/C=C/c1ccc(OC)cc1 | 19.6% | inactive | inactive | inactive | inactive | inactive |  | 
13 | CCc1nnc(NS(=O)(=O)c2ccc(N)cc2)s1 | -8.59% | inactive | inactive | inactive | inactive | inactive |  | 
14 | CCN[C@@H]1C[C@H](N)[C@@H](OC2OC(CN)=CCC2N)[C@H](O)[C@H]1O[C@H]1OC[C@](C)(O)[C@H](NC)[C@H]1O (some centres not stated) | -8.89% | inactive | inactive | inactive | inactive | inactive |  | 
15 | CCCCCN(CCCCC)C(=O)C(CCC(=O)O)NC(=O)c1ccc(Cl)c(Cl)c1 (configuration not stated) | 12.6% | inactive | inactive | inactive | inactive | inactive |  | 
16 | CCN(CC)CC(=O)OCC(=O)[C@@]1(O)CC[C@H]2[C@@H]3CCC4=CC(=O)CC[C@]4(C)[C@H]3[C@@H](O)C[C@@]21C | 17.3% | inactive | inactive | inactive | inactive | inactive |  | 
17 | CN1[C@@H]2CC[C@H]1CC(NC(=O)n1c(=O)[nH]c3ccccc31)C2 (some centres not stated) | -15.6% | inactive | inactive | inactive | inactive | inactive |  | 
18 | O=C1NC(=O)[C@@]2(CCOc3ccc(F)cc32)N1 | -52% | inactive | inactive | inactive | inactive | inactive |  | 
19 | CC(=O)OCC1=C(C(=O)O)N2C(=O)[C@@H](NC(=O)CSc3ccncc3)[C@H]2SC1 | -6.58% | inactive | inactive | inactive | inactive | inactive |  | 

Row | SMILES | efficacy [1] | outcome [2] | outcome [3] | outcome [4] | outcome [5] | outcome [6] | AC50 [2] | AC50 [3]
20 | CCOc1ccc(C(=O)OCCN(CC)CC)cc1 | 22.6% | inactive | inactive | inactive | inactive | inactive |  | 
21 | CCN(CC)CCN | -14.9% | inactive | inactive | inactive | inactive | inactive |  | 
22 | Nc1c(CC(=O)O)cccc1C(=O)c1ccc(Br)cc1 | 18.5% | inactive | inactive | inactive | inactive | inactive |  | 
23 | OCc1ccccc1O | -17.7% | inactive | inactive | inactive | inactive | inactive |  | 
24 | CC(C)(Oc1ccc(CCNC(=O)c2ccc(Cl)cc2)cc1)C(=O)O | -16.5% | inactive | inactive | inactive | inactive | inactive |  | 
25 | O=S1(=O)OC(c2ccc(O)cc2)(c2ccc(O)cc2)c2ccccc21 | 19.3% | inactive | inactive | inactive | inactive | inactive |  | 
26 | N[C@@H](Cc1cc(I)c(O)c(I)c1)C(=O)O | 29.5% | inactive | inactive | inactive | inactive | inactive |  | 
27 | O=C(O)CN(CCOCCOCCN(CC(=O)O)CC(=O)O)CC(=O)O | 19.2% | inactive | inactive | inactive | inactive | inactive |  | 
28 | CC(C)=CCNc1ncnc2c1ncn2[C@@H]1O[C@H](CO)[C@@H](O)[C@H]1O | 38.7% | inactive | inactive | inactive | inactive | inactive |  | 
29 | CC(=O)N(CC(O)CN(C(C)=O)c1c(I)c(C(=O)NCC(O)CO)c(I)c(C(=O)NCC(O)CO)c1I)c1c(I)c(C(=O)NCC(O)CO)c(I)c(C(=O)NCC(O)CO)c1I (configuration not stated) | -12.3% | inactive | inactive | inactive | inactive | inactive |  | 
30 | NS(=O)(=O)c1cc2c(cc1Cl)CN(C1CCCCC1)C2=O | 30.3% | inactive | inactive | inactive | inactive | inactive |  | 
31 | C#C[C@]1(O)CC[C@H]2[C@@H]3CCC4=CC(=O)CC[C@@H]4[C@H]3CC[C@@]21C | -11.7% | inactive | inactive | inactive | inactive | inactive |  | 
32 | COC(=O)C1=C(C)NC(C)=C(C(=O)OC)C1c1ccccc1[N+](=O)[O-] | 16.8% | inactive | inactive | inactive | inactive | inactive |  | 
33 | CCOC(CN1CCN(CC(C)C(=O)c2ccccc2)CC1)c1ccccc1 (configuration not stated) | 11.6% |  |  | inactive | inactive | inactive | 7.08 µM (active) | 10 µM (active)
34 | CC(=O)OC[C@H]1O[C@@](COC(C)=O)(O[C@H]2O[C@H](COC(C)=O)[C@@H](OC(C)=O)[C@H](OC(C)=O)[C@H]2OC(C)=O)[C@@H](OC(C)=O)[C@@H]1OC(C)=O | 9.99% | inactive | inactive | inactive | inactive | inactive |  | 
35 | CS(=O)(=O)c1ccc(-c2cn3ccccc3n2)cc1 | -11.6% | inactive | inactive | inactive | inactive | inactive |  | 
36 | CC(NC(CCc1ccccc1)C(=O)O)C(=O)N1C(=O)N(C)CC1C(=O)O (configuration not stated) | -14.7% | inactive | inactive | inactive | inactive | inactive |  | 
37 | CCCCCC(N)=O | 10.6% | inactive | inactive | inactive | inactive | inactive |  | 
38 | c1ccc(CC2=NCCN2)cc1 | -17.9% | inactive | inactive | inactive | inactive | inactive |  | 

Row | SMILES | efficacy [1] | outcome [2] | outcome [3] | outcome [4] | outcome [5] | outcome [6] | AC50 [2] | AC50 [3]
39 | CCC(CC)(CC(=O)Nc1cccc(/C=C/c2nc(C3CCC3)cs2)c1)C(=O)O | -22.5% | inactive | inactive | inactive | inactive | inactive |  | 
40 | COc1cccc2c1C(=O)c1c(O)c3c(c(O)c1C2=O)C[C@@](O)(C(=O)CO)C[C@@H]3O[C@H]1C[C@H](N)[C@H](O[C@@H]2CCCCO2)[C@H](C)O1 | 15.3% | inactive | inactive | inactive | inactive | inactive |  | 
41 | O=C(O)c1cn(C2CC2)c2cc(Cl)c(F)cc2c1=O | 14.4% | inactive | inactive | inactive | inactive | inactive |  | 
42 | O=c1[nH]cnc2c1ncn2[C@@H]1O[C@H](CO)[C@@H](O)[C@H]1O | -42.8% | inactive | inactive | inactive | inactive | inactive |  | 
43 | Cc1ccc(/C=N/n2c(-c3ccccc3)csc2=S)cc1 | 32.3% | inactive | inactive | inactive | inactive | inactive |  | 
44 | O=C(CCCCC(=O)Nc1c(I)cc(I)c(C(=O)O)c1I)Nc1c(I)cc(I)c(C(=O)O)c1I | 11.5% | inactive | inactive | inactive | inactive | inactive |  | 
45 | C[C@]12CCC(=O)C=C1CC[C@@H]1[C@@H]2C(=O)C[C@@]2(C)[C@H]1CC[C@]2(O)C(=O)CO | 28.7% | inactive | inactive | inactive | inactive | inactive |  | 
46 | CCCCOC(=O)CCCCCCCCC(=O)OCCCC | -13.9% | inactive | inactive | inactive | inactive | inactive |  | 
47 | O=c1[nH]c2ccccc2c(=O)n1CCCl | -18.7% | inactive | inactive | inactive | inactive | inactive |  | 
48 | CCOC(=O)n1ccn(C)c1=S | -11.5% | inactive | inactive | inactive | inactive | inactive |  | 
49 | CCCn1cnc2c1c(=O)n(CCCCC(C)=O)c(=O)n2C | 33.9% | inactive | inactive | inactive | inactive | inactive |  | 
50 | OC[C@]1(O)OC[C@@H](O)[C@H](O)[C@@H]1O | -31% | inactive | inactive | inactive | inactive | inactive |  | 
51 | OC[C@H]1O[C@@H](OCCc2ccc(O)cc2)[C@H](O)[C@@H](O)[C@H]1O | -19% | inactive | inactive | inactive | inactive | inactive |  | 
52 | COc1cc2[nH]c(=O)[nH]c(=O)c2cc1OC | 23.8% | inactive | inactive | inactive | inactive | inactive |  | 
53 | CCOC(=O)CN1CCCC1=O | 24% | inactive | inactive | inactive | inactive | inactive |  | 
54 | O=C(NN1CCCC1)NS(=O)(=O)c1ccc(Cl)cc1 | -14.3% | inactive | inactive | inactive | inactive | inactive |  | 
55 | COc1ccnc2c1CCCCC2S(=O)c1nc2ccccc2[nH]1 (configuration not stated) | -22.9% | inactive | inactive | inactive | inactive | inactive |  | 
56 | O=C1N(c2ccccc2)c2ccccc2C1(Cc1ccncc1)Cc1ccncc1 | 21.1% | inactive | inactive | inactive | inactive | inactive |  | 
57 | c1ccc([C@H]2CN3CCSC3=N2)cc1 | -38.1% | inactive | inactive | inactive | inactive | inactive |  | 
